# Measured values: PubChem BioAssay (NCI)
# About 79,000 compounds went through this panel and 15% of them were active in at least one assay; those are over-represented in the sample as a whole. The source made the active and inactive calls. Cut-off read from the data, not from the text of the source: active = growth inhibition above about 70%; inactive = the rest.
# Key:
# [1] = NCI Yeast Anticancer Drug Screen. Data for the rad50 strain (AID 155);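 note: 0% = growth of vehicle-only cultures of the same strain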; conditions: S. cerevisiae rad50 strain growth inhibition, hits give high values
# In short: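 Yeast carrying a defined DNA repair defect were exposed to test compounds, and growth was compared with vehicle-treated controls to give percent inhibition.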
# [2] = NCI Yeast Anticancer Drug Screen. Data for the mec2-1 strain (AID 157); conditions: S. cerevisiae mec2-1 strain, hits give high values
# In short: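 Compounds were applied to mec2-1 yeast cells. Their growth was then compared with that of vehicle-treated cultures to give growth inhibition.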
# [3] = NCI Yeast Anticancer Drug Screen. Data for the sgs1 mgt1 strain (AID 161);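 note: 0% = growth of cultures given vehicle only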; conditions: S. cerevisiae sgs1 mgt1 strain, hits give high values
# In short: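 This yeast growth screen uses a strain with defined DNA-repair lesions; compound-treated growth is compared with vehicle-treated growth.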
# [4] = NCI Yeast Anticancer Drug Screen. Data for the cln2 rad14 strain (AID 165);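 note: 0% = growth equal to vehicle treated cultures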; conditions: S. cerevisiae cln2 rad14 strain, hits give high values
# In short: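 Strain: cln2 rad14 yeast, altered in cell cycle control and DNA damage repair. Read-out: growth inhibition vs vehicle.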
# [5] = NCI Yeast Anticancer Drug Screen. Data for the bub3 strain (AID 167); conditions: S. cerevisiae bub3 mutant strain, hits give high values
# In short: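 Compounds were applied to a genetically altered yeast strain carrying a cell-cycle control defect. Growth inhibition was scored against vehicle-treated controls.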
# [6] = NCI Yeast Anticancer Drug Screen. Data for the mlh1 rad18 strain (AID 175); conditions: S. cerevisiae mlh1 rad18 strain growth inhibition, hits give high values
# In short: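 A repair-deficient yeast strain is exposed to test compound, and growth is scored relative to vehicle-treated controls.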
# [7] = at 5.0 µM (retest, dose inferred, filed as 0.5)
# [8] = at 50.0 µM (retest, dose inferred, filed as 5.0)
Structure (SMILES),"growth inhibition [1, 7]","growth inhibition [1, 8]",growth inhibition ([1]; at 50.0 µM),"growth inhibition [2, 7]","growth inhibition [2, 8]",growth inhibition ([2]; at 50.0 µM),"growth inhibition [3, 7]","growth inhibition [3, 8]",growth inhibition ([3]; at 50.0 µM),"growth inhibition [4, 7]","growth inhibition [4, 8]",growth inhibition ([4]; at 50.0 µM),"growth inhibition [5, 7]","growth inhibition [5, 8]",growth inhibition ([5]; at 50.0 µM),"growth inhibition [6, 7]","growth inhibition [6, 8]",growth inhibition ([6]; at 50.0 µM)
CCCCOC(=O)c1nc(N(CC2CCCCC2)C(=O)NC)sc1NC(=O)NC,-3% (inactive),92% (active),10.5% (inactive),-3% (inactive),95% (active),0.85% (inactive),-18% (inactive),97% (active),8.7% (inactive),-3% (inactive),95% (active),1.6% (inactive),0% (inactive),95% (active),-1.65% (inactive),5% (inactive),96% (active),29.2% (inactive)
CCC1CCC(CC)C1O (configuration not stated),1% (inactive),6% (inactive),34.9% (inactive),0% (inactive),-3% (inactive),22.9% (inactive),2% (inactive),0% (inactive),26.8% (inactive),1% (inactive),4% (inactive),29.8% (inactive),1% (inactive),2% (inactive),78.7% (active),-2% (inactive),2% (inactive),28.5% (inactive)
CN(/N=C\c1cccc([N+](=O)[O-])c1)C(c1cccc([N+](=O)[O-])c1)N(C)/N=C/c1cccc([N+](=O)[O-])c1 (configuration not stated),-1% (inactive),34% (inactive),43% (inactive),-1% (inactive),45% (inactive),48.4% (inactive),2% (inactive),74% (active),68.5% (inactive),0% (inactive),17% (inactive),8.75% (inactive),-7% (inactive),16% (inactive),16.5% (inactive),0% (inactive),40% (inactive),40.6% (inactive)
CNc1ccc(F)cc1SSc1cc(F)ccc1NC,97% (active),98% (active),99% (active),94% (active),99% (active),99.5% (active),95% (active),99% (active),99.4% (active),10% (inactive),99% (active),99% (active),38% (inactive),99% (active),99.2% (active),97% (active),99% (active),99.2% (active)
